Screening results: PubChem, several laboratories
Hits are enriched below; roughly 1.7% of the tested compounds scored in any of these assays.
TLR4-MyD88 BLA – inhibitors of TLR4-MyD88 association in cells, primary screen, cell-based, HeLa CL3-4, BLA complementation, FRET ratio. 200,000 compounds, 0.18% hits. inhibition, % at 8.4 µM. HeLa CL3-4 TLR4/MyD88 BLA complementation; in the data active = inhibition above about 25%;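 note: 0% = vehicle and 100% = reference inhibitor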
Myeloid diff 2 – induction of myeloid progenitor differentiation, primary screen, cell-based, flow cytometry, MLPCN library. ER-HoxA9 myeloid progenitors, lysozyme-GFP differentiation. calls only at 10 µM. 360,000 compounds, 1% hits. AID 624256, 2012;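 active = normalized GFP-positive differentiation at or above the plate's own cutoff, the solvent-only control mean plus 3 SD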;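 note: cells exposed to compound for four days before flow analysis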
ABCB6 inh MLPCN – ABCB6 transporter inhibitors, primary screen, K562-ABCB6 cells, flow cytometry, MLPCN library. AID 602162, 2011. ATP-binding cassette sub-family B member 6 (Homo sapiens), Q9NP58. 360,000 compounds, 0.19% hits. K562-ABCB6 porphyrin accumulation, 1 h; active compounds read low. fluorescence ratio to DMSO, % at 10 µM;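 active = fluorescence ratio to DMSO below 75%, the collection mean minus 3 SD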;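 note: signal is porphyrin accumulated inside mitochondria; 100% equals median channel fluorescence of DMSO control wells; lower ratio means ABCB6 inhibition with less porphyrin fluorescence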
TLR9-MyD88 block – inhibitors of TLR9-MyD88 association in cells, primary screen, cell-based, CHO, BLA complementation, fluorescence. AID 504734, 2011. 340,000 compounds, 0.21% hits. CCF4 FRET ratio. Toll-like receptor 9 (Homo sapiens) + Myeloid differentiation primary response protein …. inhibition, % at 4.98 µM;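 active = inhibition above the mean over all tested compounds plus 3 SD, cut at about 21% in these data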;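 note: 0% = DMSO only wells and 100% = clavulanate BLA inhibitor control wells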
NOD2-RIPK2 inh – NOD2-RIPK2 binding disruptors in cells, primary screen, fluorescence, CHO cells, BLA complementation; CCF4 ratio; 360,000 compounds, 0.38% hits; inhibition, % at 4.98 µM; Receptor-interacting serine/threonine-protein kinase 2 (Homo sapiens), O43353; in the data active = inhibition above about 21%;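 note: 0% = vehicle only and 100% = reference blocker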
Myeloid diff CP1 – inducers of myeloid progenitor differentiation, confirmation, cell-based, GFP/Mac1 flow cytometry, cherry pick 01. ER-HoxA9 myeloid progenitors, GFP/Mac1 double-positive flow. 2,300 compounds, 2% hits. calls only. shares compounds with Myeloid diff 2;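 active = share of green or green-and-red cells above 9 and 9% in run 1 or 4 and 3% in run 2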
GFP autofluor – flagged as fluorescent in myeloid differentiation counter-screen | shares compounds with Myeloid diff 2 | ER-HoxA9 myeloid progenitors, no estrogen, GFP autofluorescence flow cytometry; vehicle wells 0%, positive control 100% | 2,300 compounds, 7.4% hits | AID 651707 | fluorescence response, % (test concentration not listed);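 active = over 5% cells positive for green fluorescent reporter, or over 2% positive for both it and APC stain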;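 note: range taken on the double positive population between DMSO and positive control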
Starred values were filed as active, the others as inactive; i = inactive; . = not tested or not shown; + = active, no number.

SMILES | TLR4-MyD88 BLA | Myeloid diff 2 | ABCB6 inh MLPCN | TLR9-MyD88 block | NOD2-RIPK2 inh | Myeloid diff CP1 | GFP autofluor
O=C(CC[C@H]1O[C@@H](n2ccc(=O)[nH]c2=O)[C@H](O)[C@@H]1O)N[C@H](Cc1ccccc1)C(=O)NCc1ccccc1 | . | i | 100 | . | -5 | . | .
CCOC(=O)/C(=C\c1ccc([N+](=O)[O-])o1)NC(=O)c1ccccc1 | -2 | i | 100 | -6 | 17 | . | .
O=C(COc1cccc([N+](=O)[O-])c1)NN1C(=O)c2ccccc2C1=O | . | i | 95 | 1 | 4 | . | .
Cn1c(=O)c2cc(NC(=S)NC3CC3)ccc2n1C/C=C/c1ccccc1 | . | + | 104 | . | -11 | i | 0
Cc1cccc(NC(=O)C(=O)NCCc2c[nH]c3ccccc23)c1C | -12 | i | 99 | 14 | 0 | i | 0
CC(=O)Nc1ccc(C2=CC(=O)C[C@H](c3ccc(Cl)cc3)C2)cc1 | . | i | 95 | 0 | 9 | + | 0
CCN(CC(=O)Nc1c(F)cccc1F)C(=O)CC1CCCCC1 | . | i | 98 | -5 | 6 | i | 2
CCOC(=O)c1ccccc1NS(=O)(=O)c1ccccc1 | 17 | i | 94 | -6 | -7 | . | .
COc1cccc(-c2oc3c(c2C(=O)OCCN2CCCCC2)C(O)CCC3)c1 (centres undefined) | . | i | 99 | . | 4 | . | .
COc1cc(-c2c(CCO)sc3ccccc23)cc(OC)c1OC | . | + | 99 | . | 1 | i | 2
Cn1cccc1CC(=O)NNC(=O)Nc1cccc(Cl)c1 | 3 | i | 104 | 2 | 8 | . | .
C=CCn1c(SCC(=O)NC2CCCC2)nc2ccccc21 | . | i | 92 | 3 | -6 | . | .
Fc1ccc(-c2cc3nc(-c4ccccc4)cc(N4CCOCC4)n3n2)cc1 | 12 | i | 97 | 3 | 0 | i | 0
Cc1cc2cc(CN(CC3CCCO3)C(=S)Nc3ccccc3)c(=O)[nH]c2cc1C (centres undefined) | -5 | + | 106 | -3 | 3 | i | 5
CC(C)C[C@@H](C(=O)NC1CCN(Cc2ccccc2)CC1)N1C(=O)N2CCc3c([nH]c4ccccc34)[C@@]2(C)C1=O | . | i | 101 | -1 | 7 | . | .
C[C@H](CO)N1C[C@H](C)[C@H](CN(C)Cc2ccncc2)Oc2cc(-c3ccccc3F)ccc2S1(=O)=O | . | i | 99 | 2 | 11 | i | 0
CC(C)(C)c1ccc(NC(=O)CC2(C(F)(F)F)OCCO2)cc1 | 7 | i | 101 | -5 | -1 | i | 2
COc1ccccc1NC(=O)c1ccc(NC(=O)COC(=O)c2cccnc2Cl)cc1 | . | i | 94 | -3 | -1 | . | .
Cc1cc(C(F)(F)F)nc(SCC(=O)c2cccc([N+](=O)[O-])c2)n1 | -10 | i | 96 | -3 | -9 | i | 0
O=C(CNC(=O)c1ccc(=O)[nH]c1)Nc1ccc(F)c(F)c1 | . | + | 94 | 0 | -2 | i | 0
CS(=O)(=O)c1ccc(SCC(=O)NC2CCS(=O)(=O)C2)c([N+](=O)[O-])c1 (centres undefined) | -3 | i | 98 | -6 | -7 | . | .
Oc1ccc(Br)cc1-c1ccnn1-c1ccccc1 | . | + | 101 | 2 | 1 | i | 0
CCc1ccc(NC(=O)CSCc2ccc(C(=O)O)cc2)cc1 | -4 | i | 94 | -5 | 0 | i | 0
CCOc1ccccc1C1CC(c2cccs2)=NN1S(C)(=O)=O (centres undefined) | -2 | + | 679 | . | 3 | i | 92*
CCCN(CCC)CCCNC(=O)c1ccc(CS(=O)(=O)c2c(Cl)cccc2Cl)o1 | . | i | 99 | 0 | 0 | . | .
C[C@@H](O)CNC(=O)c1[nH]cnc1C(=O)N[C@H](C)c1ccccc1 | . | i | 97 | 3 | -6 | . | .
